Experimental findings from PubChem BioAssay (NCATS) are described below.

Inconclusive results are not listed. A call without a number means that no potency is given here. Activity calls are given as the source filed them. The call rests on the fitted dose curve; in most records, active means well fitted inhibition curve with a large enough effect; inconclusive means small, poorly fitted or top-dose-only effect; inactive means flat fitted curve, though single readings scatter.
Potency means the concentration at half of the fitted maximal effect.

The assay deals with MCC-26. The experiment in a line: qHTS assay to identify novel small-molecules to repurpose for Merkel cell carcinoma treatment (AID 1296009). Further: nearly all actives have a fitted effect of over 60% in size. The conditions noted are these: MCC and control cell lines, CellTiter-Glo viability, 72 h; series mostly up to 46 µM. From the text:
MCC is a rare and aggressive neuroendocrine skin cancer with limited treatment options. Approximately 80% of MCCs have the Merkel cell polyomavirus (MCPyV) DNA integrated into the host genome (virus-positive: VP-MCC) and viral oncogenes drive oncogenesis. The remaining MCCs are virus-negative (VN-MCC) and are caused by UV mutagenesis. To identify novel treatments for VP-MCC and/or VN-MCC we screened three VP-MCC cell lines (WAGA, MKL-1, MKL-2), three VN-MCC cell lines (MCC-13, MCC-26, UISO), and four immortalized, non-transformed control cell lines (HaCaT, HEK293T, CRL7250, NIH-3T3) against ~2,400 compounds in the NCGC Pharmaceutical Collection (NPC) and ~1,900 compounds in the Mechanism Interrogation PlatE (MiPE). Using cell viability as a readout (CellTiter-Glo assay) we found both overlapping and distinct drugs that can be repurposed for the treatment of VP-MCC and VN-MCC.
A high-throughput screen was conducted in 1536-well white flat bottom plates (Corning) on a Kalypsys robotic system. Cell lines WAGA, MKL-1, MKL-2, MCC-13, MCC-26, UISO, HaCaT, HEK293T, CRL7250, and NIH-3T3 were screened against 2 small molecule annotated drug libraries NPC and MIPE in dose response (8 and 11 pt. respectively) measuring cell viability after 72 hours of incubation. […] A 1,536 pintool (Kalypsys) was used to transfer 23 nL of compound in DMSO to the 1,536-well assay plates. After 72 hr incubation at 37 degree celsius, 2.5 uL of CellTiter-Glo (Promega) was dispensed into each well using a BiorapTR. Plates were incubated at room temperature for 10 min, transferred to a ViewLux (PerkinElmer) and the luminescence was recorded using an exposure time of 2 seconds. Relative luminescence units (RLUs) were normalized to in-plate controls (no cells as a positive (cytotoxicity) control, DMSO as negative control) and the normalized data was processed using NCATS in-house software.
`CC(C)c1noc(N2CCC(COc3ccc(-c4ccc(S(C)(=O)=O)cc4)nc3)CC2)n1`: the Potency result is “inactive”.
For the compound `COc1cc2c(Oc3ccc(NC(=O)C4(C(=O)Nc5ccc(F)cc5)CC4)cc3F)ccnc2cc1OCCCN1CCOCC1`, the Potency is 4.69 µM (active).
In the case of `C=CC(=O)Nc1cccc(Oc2nc(Nc3ccc(N4CCN(C)CC4)cc3)ncc2Cl)c1` it was 11.8 µM (active); in that of `CCCCc1nc2cc(C=CC(=O)NO)ccc2n1CCN(CC)CC`, 8.33 µM (active).
Regarding `Cc1cc(Nc2cc(NC(=O)c3c(Cl)cccc3Cl)ccn2)nc(N)n1`, the Potency was 26.4 µM (active).
As for `CN1c2cc(O)c(N=NC(N)=O)cc2CC1S(=O)(=O)O` (stereo not given), the Potency entry was “inactive”.
In the case of `Cc1ccc(CN2CCNCC2)cc1NC(=O)CNc1ccc(F)c(F)c1`, the Potency entry was “inactive”.
Turning to `N#Cc1c(O)c2c(-c3ccc(-c4ccccc4O)cc3)csc2[nH]c1=O`, the Potency entry was “inactive”.
In the case of `CC(C)(O)CCc1ccc(OCc2cc(-c3cccc(OC(F)F)c3)c3ncccc3c2)cc1` it was “inactive”.
Then `CC(=O)Nc1sc2c(c1-c1nc3ccccc3s1)CNC2`, with “inactive”.
`O=C(O)c1ccc2c(c1)nc(Nc1cccc(Cl)c1)c1ccncc12`: the Potency result was “inactive”.
Regarding `O=C(CCCCCCC(=O)Nc1ccc([C@H]2O[C@@H](CSc3nc(-c4ccccc4)c(-c4ccccc4)o3)C[C@@H](c3ccc(CO)cc3)O2)cc1)NO`, the Potency was 23.5 µM (active).
In the case of `Cc1c(Cn2c(C)nc3c(C(=O)O)cc(N4CCOCC4)cc32)cccc1C(F)(F)F`, the Potency result is “inactive”.
Turning to `CC(C)c1ccc(Cn2ccc3c4c(N)nc(NC5CC5)nc4ccc32)cc1`, the Potency is 16.6 µM (active).
In the case of `Cc1cc(Nc2nc(N[C@@H](C)c3ccc(F)cc3)c(C#N)cc2F)n[nH]1` it was 7.43 µM (active); in that of `CCCn1c(=O)c2[nH]c(-c3cnn(Cc4cccc(C(F)(F)F)c4)c3)nc2n(CC)c1=O`, “inactive”.
On to `COC(=O)Nc1ccc(-c2nc(N3CCOCC3)c3cnn(C4CCN(Cc5cccnc5)CC4)c3n2)cc1`, for which the Potency is 8.33 µM (active).
As to `CC(C)Nc1cc(C(F)(F)F)cc2nc(NC(=O)c3cccnc3)nn12`, the Potency entry is “inactive”.
As to `CCN1CCN(Cc2ccc(-c3cc4c(N[C@H](C)c5ccccc5)ncnc4[nH]3)cc2)CC1`, the Potency was 0.743 µM (active).
`CCCCCN(CCC12CC3CC(CC(C3)C1)C2)C(=O)NCCCc1ccncc1`: the Potency entry was “inactive”.
In the case of `CN1CCN(c2cc(C(=O)Nc3ccc4c(c3)-c3c(c(C(N)=O)nn3-c3ccc(F)cc3)CC4)c(Cl)cn2)CC1` it was “inactive”.
As for `C=C1C(=CC=C2CCCC3(C)[C@@H]([C@H](C)C=CC=CC(O)(CC)CC)CC[C@@H]23)C[C@@H](O)C[C@@H]1O` (stereo not given in full), the Potency entry was “inactive”.
On to `COc1cc2c(Nc3ccc(NC(=O)c4ccccc4)cc3)ncnc2cc1OCCCN1CCOCC1`, for which the Potency entry is “inactive”.
As for `O=C(C=Cc1c(C(=O)O)[nH]c2cc(Cl)cc(Cl)c12)Nc1ccccc1`, the Potency entry is “inactive”.
As to `CC(C)c1ccccc1Cc1cc(C(=O)Nc2ccc(S(=O)(=O)c3ccccc3C(C)(C)C)cc2)c(O)c(O)c1O`, the Potency entry was “inactive”.
In the case of `CN(C)c1nc(Cc2ccc(NC(=O)c3ccc4ccccc4c3)cc2)nc(Cl)c1CC(=O)O` it was “inactive”.
Turning to `C=CCn1c(=O)c2cnc(Nc3ccc(N4CCN(C)CC4)cc3)nc2n1-c1cccc(C(C)(C)O)n1`, the Potency is 4.69 µM (active).
As to `CC(O)C1C(=O)N2C(C(=O)O)=C(SC3CNC(C(=O)N(C)C)C3)C(C)C12` (stereo not given), the Potency entry was “inactive”.
Regarding `COc1ccc(C=Cc2cc(OC)c(OC)c(OC)c2)cc1O`, the Potency entry is “inactive”.
Then `CC(=O)SC[C@@H](C)C(=O)N1CCC[C@H]1C(=O)N[C@@H](Cc1ccccc1)C(=O)O`, with “inactive”.
Turning to `Cc1[nH]c2ccccc2c1CCNCc1ccc(C=CC(=O)NO)cc1`, the Potency is 0.935 µM (active).
Regarding `O=c1c2ccccc2nc2n1CCc1c-2[nH]c2ccccc12`, the Potency result was “inactive”.
Regarding `CC=C1NC(=O)[C@H]2CSSCCC=C[C@H](CC(=O)N[C@H](C(C)C)C(=O)N2)OC(=O)[C@H](C(C)C)NC1=O`, the Potency was 0.0662 µM (active).
In the case of `CNC(=O)CN1CCC(Oc2cc3c(Nc4cccc(Cl)c4F)ncnc3cc2OC)CC1` it was 2.64 µM (active); in that of `COc1ccc2c(OCc3nnc4ccc(-c5ccccc5)nn34)ccnc2c1`, “inactive”.
Consider `O=C(O)c1ccc2cc(-c3ccc(O)c(C45CC6CC(CC(C6)C4)C5)c3)ccc2c1`, for which the Potency is 2.96 µM (active).
On to `COc1cccc(Nc2c(C(N)=O)cnc3c(C)cc(S(=O)(=O)c4cccc(C(=O)N(C)C)c4)cc23)c1`, for which the Potency entry is “inactive”.
Consider `Cn1cncc1[C@@](N)(c1ccc(Cl)cc1)c1ccc2c(c1)c(-c1cccc(Cl)c1)cc(=O)n2C`, for which the Potency entry was “inactive”.
As to `C=CC(=O)Nc1cccc(Oc2nc(Nc3ccc(N4CCN(C)CC4)cc3OC)ncc2Cl)c1`, the Potency was 11.8 µM (active).
Turning to `Cc1cc(Nc2cc(N3CCN(C)CC3)nc(C=Cc3ccccc3)n2)n[nH]1`, the Potency is 9.59 µM (active).
